Legend:
[1] = test system: Tyrosine-protein kinase ABL1 (Homo sapiens), P00519 [T315I]; details: at 1 µM
[2] = test system: Tyrosine-protein kinase ABL1 (Homo sapiens), P00519 [Y253F]; details: at 0.1 µM
[3] = test system: Tyrosine-protein kinase ABL1 (Homo sapiens), P00519 [Y253F]; details: at 1 µM
[4] = biological target: Tyrosine-protein kinase ABL1 (Homo sapiens) (UniProt P00519); details: at 0.1 µM
[5] = biological target: Tyrosine-protein kinase ABL1 (Homo sapiens) (UniProt P00519); details: at 1 µM
[6] = biological target: ALK tyrosine kinase receptor (Homo sapiens) (UniProt Q9UM73); details: at 0.1 µM
Chain of ALK tyrosine kinase receptor (Homo sapiens) (Q9UM73 19-1620 limits assumed): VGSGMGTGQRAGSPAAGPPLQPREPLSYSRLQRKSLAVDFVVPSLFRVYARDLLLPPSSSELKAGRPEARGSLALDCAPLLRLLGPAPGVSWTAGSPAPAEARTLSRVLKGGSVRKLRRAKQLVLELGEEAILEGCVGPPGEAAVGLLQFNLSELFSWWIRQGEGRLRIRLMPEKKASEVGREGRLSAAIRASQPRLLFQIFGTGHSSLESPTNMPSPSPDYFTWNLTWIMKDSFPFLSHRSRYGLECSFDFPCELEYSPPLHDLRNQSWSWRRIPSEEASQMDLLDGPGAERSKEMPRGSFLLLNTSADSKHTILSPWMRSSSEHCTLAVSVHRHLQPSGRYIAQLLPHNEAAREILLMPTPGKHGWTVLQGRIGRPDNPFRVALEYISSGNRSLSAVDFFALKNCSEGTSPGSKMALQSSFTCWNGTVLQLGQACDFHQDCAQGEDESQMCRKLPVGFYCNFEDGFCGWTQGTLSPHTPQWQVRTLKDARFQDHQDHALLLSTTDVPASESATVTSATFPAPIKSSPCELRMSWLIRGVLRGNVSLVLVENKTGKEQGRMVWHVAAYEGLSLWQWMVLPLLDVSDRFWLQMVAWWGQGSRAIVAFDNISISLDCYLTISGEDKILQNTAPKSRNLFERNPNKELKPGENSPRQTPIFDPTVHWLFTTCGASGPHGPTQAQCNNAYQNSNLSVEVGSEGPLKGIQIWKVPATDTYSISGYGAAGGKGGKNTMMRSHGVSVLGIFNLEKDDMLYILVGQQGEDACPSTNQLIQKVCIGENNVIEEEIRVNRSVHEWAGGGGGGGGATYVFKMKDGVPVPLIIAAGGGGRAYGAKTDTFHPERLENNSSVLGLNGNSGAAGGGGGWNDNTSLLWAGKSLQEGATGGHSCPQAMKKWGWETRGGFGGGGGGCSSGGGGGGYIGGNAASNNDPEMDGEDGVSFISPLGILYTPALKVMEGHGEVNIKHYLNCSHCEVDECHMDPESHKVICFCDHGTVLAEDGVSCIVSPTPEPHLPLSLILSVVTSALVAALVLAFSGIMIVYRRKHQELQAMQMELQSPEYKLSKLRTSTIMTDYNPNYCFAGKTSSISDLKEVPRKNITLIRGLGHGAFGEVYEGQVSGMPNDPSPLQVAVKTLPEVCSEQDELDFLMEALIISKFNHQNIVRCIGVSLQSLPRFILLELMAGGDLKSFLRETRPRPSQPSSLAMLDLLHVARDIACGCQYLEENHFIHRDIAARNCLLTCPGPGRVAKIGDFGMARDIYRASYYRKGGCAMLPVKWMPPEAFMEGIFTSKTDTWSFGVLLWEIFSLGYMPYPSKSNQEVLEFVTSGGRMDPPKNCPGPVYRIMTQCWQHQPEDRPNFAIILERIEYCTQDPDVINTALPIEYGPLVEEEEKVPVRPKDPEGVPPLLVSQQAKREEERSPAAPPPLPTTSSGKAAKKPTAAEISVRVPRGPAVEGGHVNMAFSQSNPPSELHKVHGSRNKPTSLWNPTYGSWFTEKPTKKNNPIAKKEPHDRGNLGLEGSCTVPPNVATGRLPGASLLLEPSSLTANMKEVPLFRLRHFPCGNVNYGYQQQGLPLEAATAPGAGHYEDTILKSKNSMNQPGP

[7] = biological target: ALK tyrosine kinase receptor (Homo sapiens) (UniProt Q9UM73); details: at 1 µM
[8] = biological target: Tyrosine-protein kinase ABL2 (Homo sapiens) (UniProt P42684); details: at 0.1 µM
Chain of Tyrosine-protein kinase ABL2 (Homo sapiens) (P42684 whole entry): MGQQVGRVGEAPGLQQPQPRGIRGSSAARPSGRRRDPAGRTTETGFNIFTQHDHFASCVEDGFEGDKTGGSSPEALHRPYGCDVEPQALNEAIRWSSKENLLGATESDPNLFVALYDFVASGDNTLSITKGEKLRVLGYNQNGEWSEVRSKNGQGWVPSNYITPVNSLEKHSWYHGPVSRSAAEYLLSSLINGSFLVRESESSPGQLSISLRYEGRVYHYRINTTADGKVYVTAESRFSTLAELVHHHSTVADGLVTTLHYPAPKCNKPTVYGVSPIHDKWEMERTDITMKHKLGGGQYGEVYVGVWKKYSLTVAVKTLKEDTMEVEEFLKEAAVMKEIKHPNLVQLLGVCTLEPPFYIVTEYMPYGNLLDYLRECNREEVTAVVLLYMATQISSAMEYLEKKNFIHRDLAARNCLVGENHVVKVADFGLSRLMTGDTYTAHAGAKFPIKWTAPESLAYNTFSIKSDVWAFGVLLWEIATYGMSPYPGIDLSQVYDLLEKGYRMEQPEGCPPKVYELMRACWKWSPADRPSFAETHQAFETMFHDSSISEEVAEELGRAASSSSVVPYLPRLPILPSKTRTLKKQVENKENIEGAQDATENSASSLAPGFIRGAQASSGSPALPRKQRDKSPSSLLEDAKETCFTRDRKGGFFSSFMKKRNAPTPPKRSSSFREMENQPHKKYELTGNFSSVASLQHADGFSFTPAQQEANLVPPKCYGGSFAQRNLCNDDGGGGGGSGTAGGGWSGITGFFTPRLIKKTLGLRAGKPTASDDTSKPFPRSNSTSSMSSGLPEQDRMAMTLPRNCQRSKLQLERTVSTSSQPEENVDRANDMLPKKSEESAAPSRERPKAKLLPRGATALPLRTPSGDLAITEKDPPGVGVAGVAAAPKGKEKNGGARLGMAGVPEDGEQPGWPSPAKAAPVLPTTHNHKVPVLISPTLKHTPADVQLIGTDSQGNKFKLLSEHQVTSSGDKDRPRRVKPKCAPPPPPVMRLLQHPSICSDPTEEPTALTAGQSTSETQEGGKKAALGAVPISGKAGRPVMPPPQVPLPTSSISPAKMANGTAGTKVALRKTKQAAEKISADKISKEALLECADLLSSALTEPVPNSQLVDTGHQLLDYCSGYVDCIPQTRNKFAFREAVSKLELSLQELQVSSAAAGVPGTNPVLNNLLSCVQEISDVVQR

[9] = biological target: Tyrosine-protein kinase ABL2 (Homo sapiens) (UniProt P42684); details: at 1 µM
[10] = biological target: Tyrosine-protein kinase receptor UFO (Homo sapiens) (UniProt P30530); details: at 0.1 µM
Chain of Tyrosine-protein kinase receptor UFO (Homo sapiens) (P30530 whole entry): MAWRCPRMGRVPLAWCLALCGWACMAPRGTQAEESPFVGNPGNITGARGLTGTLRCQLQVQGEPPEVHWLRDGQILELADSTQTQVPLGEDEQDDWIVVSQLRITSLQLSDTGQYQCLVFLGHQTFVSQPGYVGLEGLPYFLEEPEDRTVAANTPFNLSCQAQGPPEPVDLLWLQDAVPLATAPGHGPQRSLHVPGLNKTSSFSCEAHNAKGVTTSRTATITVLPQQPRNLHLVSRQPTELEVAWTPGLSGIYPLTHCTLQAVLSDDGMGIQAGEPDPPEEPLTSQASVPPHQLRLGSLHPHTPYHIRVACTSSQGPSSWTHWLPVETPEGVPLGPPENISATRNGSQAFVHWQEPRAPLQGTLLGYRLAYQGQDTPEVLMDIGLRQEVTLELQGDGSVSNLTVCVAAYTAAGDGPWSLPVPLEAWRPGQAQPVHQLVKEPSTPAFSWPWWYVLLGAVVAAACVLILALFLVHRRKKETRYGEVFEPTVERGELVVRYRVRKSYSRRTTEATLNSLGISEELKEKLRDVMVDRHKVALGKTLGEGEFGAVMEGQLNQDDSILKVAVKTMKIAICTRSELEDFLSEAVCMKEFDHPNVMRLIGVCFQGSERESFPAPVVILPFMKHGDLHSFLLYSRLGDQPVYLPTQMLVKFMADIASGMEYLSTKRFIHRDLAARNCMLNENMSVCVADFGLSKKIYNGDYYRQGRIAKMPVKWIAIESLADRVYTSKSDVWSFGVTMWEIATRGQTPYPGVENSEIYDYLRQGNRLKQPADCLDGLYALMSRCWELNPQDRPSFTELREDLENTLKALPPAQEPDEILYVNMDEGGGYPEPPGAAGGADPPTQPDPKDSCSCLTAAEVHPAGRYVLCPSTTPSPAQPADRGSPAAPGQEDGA

[11] = biological target: Tyrosine-protein kinase receptor UFO (Homo sapiens) (UniProt P30530); details: at 1 µM
[12] = biological target: Tyrosine-protein kinase Blk (Homo sapiens) (UniProt P51451); details: at 0.1 µM
Chain of Tyrosine-protein kinase Blk (Homo sapiens) (P51451 2-505 limits assumed): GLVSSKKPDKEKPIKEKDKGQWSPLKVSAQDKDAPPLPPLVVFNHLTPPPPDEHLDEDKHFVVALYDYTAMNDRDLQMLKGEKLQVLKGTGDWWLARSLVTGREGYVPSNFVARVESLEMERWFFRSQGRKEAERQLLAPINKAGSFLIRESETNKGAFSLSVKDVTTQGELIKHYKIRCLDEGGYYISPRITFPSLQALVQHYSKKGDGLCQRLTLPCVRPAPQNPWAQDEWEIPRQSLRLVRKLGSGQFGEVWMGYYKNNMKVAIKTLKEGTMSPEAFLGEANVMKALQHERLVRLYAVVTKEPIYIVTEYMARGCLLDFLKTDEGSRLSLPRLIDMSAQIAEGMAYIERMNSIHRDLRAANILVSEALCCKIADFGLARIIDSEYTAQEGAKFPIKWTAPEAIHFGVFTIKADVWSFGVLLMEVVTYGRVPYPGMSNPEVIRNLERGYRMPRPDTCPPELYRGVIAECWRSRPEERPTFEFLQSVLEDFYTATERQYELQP

[13] = biological target: Tyrosine-protein kinase Blk (Homo sapiens) (UniProt P51451); details: at 1 µM
[14] = biological target: T1, Cytoplasmic tyrosine-protein kinase BMX (Homo sapiens) (UniProt P51813); details: at 0.1 µM
T1 sequence (whole entry): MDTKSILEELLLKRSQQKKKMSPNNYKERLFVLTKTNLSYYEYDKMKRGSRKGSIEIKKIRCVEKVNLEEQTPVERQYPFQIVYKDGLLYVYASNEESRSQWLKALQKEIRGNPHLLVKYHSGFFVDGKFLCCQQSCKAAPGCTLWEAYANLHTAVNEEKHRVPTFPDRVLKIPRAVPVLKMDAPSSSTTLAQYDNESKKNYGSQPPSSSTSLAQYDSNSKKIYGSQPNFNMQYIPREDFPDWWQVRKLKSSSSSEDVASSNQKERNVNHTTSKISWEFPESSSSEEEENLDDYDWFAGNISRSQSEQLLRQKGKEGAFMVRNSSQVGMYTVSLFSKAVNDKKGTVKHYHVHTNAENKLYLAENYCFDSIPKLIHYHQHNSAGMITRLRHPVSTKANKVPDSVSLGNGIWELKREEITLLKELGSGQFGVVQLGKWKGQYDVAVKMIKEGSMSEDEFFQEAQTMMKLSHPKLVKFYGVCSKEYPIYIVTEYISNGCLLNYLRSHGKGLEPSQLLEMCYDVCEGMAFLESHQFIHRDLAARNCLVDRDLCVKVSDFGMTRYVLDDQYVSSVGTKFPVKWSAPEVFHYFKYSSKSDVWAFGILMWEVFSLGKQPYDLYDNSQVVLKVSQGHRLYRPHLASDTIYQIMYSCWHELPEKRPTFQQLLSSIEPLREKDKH

[15] = biological target: T1, Cytoplasmic tyrosine-protein kinase BMX (Homo sapiens); details: at 1 µM
[16] = biological target: Protein-tyrosine kinase 6 (Homo sapiens) (UniProt Q13882); details: at 0.1 µM
Chain of Protein-tyrosine kinase 6 (Homo sapiens) (Q13882 whole entry, looked up): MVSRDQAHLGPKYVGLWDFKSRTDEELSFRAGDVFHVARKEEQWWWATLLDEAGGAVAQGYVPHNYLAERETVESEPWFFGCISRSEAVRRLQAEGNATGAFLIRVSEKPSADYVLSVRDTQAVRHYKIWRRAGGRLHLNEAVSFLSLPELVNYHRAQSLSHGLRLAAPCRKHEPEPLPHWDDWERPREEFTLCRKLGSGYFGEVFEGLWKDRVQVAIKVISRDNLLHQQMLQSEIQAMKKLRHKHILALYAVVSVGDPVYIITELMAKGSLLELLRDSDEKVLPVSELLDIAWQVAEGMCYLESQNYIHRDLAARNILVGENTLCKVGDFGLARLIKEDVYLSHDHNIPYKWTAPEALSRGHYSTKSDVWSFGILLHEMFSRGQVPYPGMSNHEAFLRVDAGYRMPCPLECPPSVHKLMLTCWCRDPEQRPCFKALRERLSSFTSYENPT

[17] = biological target: Protein-tyrosine kinase 6 (Homo sapiens) (UniProt Q13882); details: at 1 µM
[18] = biological target: Tyrosine-protein kinase BTK (Homo sapiens) (UniProt Q06187); details: at 0.1 µM
[19] = biological target: Tyrosine-protein kinase BTK (Homo sapiens) (UniProt Q06187); details: at 1 µM
[20] = biological target: Tyrosine-protein kinase CSK (Homo sapiens) (UniProt P41240); details: at 0.1 µM;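 further: value given is the averaged percent inhibition of CSK kinase activity, from the GSK PKIS kinase inhibitor set screening panel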
Chain of Tyrosine-protein kinase CSK (Homo sapiens) (P41240 2-450 limits assumed): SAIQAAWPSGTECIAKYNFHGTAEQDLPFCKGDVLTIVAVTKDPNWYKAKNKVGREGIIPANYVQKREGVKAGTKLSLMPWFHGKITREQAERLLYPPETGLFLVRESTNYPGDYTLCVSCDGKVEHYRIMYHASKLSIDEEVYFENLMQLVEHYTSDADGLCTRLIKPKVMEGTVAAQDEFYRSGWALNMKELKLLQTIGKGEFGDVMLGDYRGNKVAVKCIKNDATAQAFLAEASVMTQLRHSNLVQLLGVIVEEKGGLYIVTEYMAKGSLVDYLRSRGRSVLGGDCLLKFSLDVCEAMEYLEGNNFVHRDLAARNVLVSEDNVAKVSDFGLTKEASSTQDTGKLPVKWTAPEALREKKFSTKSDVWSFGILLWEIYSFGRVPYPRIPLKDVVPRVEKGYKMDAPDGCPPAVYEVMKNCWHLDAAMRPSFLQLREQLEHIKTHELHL

SMILES | inhibition [1] | inhibition [2] | inhibition [3] | inhibition [4] | inhibition [5] | inhibition [6] | inhibition [7] | inhibition [8] | inhibition [9] | inhibition [10] | inhibition [11] | inhibition [12] | inhibition [13] | inhibition [14] | inhibition [15] | inhibition [16] | inhibition [17] | inhibition [18] | inhibition [19] | inhibition [20]
COc1cc(N2CCN(C(C)C)CC2)ccc1Nc1nc(Nc2ccc(F)cc2C(=O)NC[C@@H](O)CO)c2cc[nH]c2n1 | 6.94% | 4.03% | 6.49% | -1.73% | 0.53% | 82.6% | 69.5% | -1.39% | 1.38% | -4.74% | 7.75% | -1.34% | 0.03% | 3.82% | 4.34% | 4.82% | 7.68% | -2.66% | -4.6% | 5.74%
CN1CCN(CCCNc2nc3ccc(Oc4ccc(NC(=O)Nc5cc(C(F)(F)F)ccc5F)cc4)cc3[nH]2)CC1 | 32% | 4.8% | 10.8% | -0.51% | 13.6% | -3.93% | 0.57% | -0.15% | 15.4% | 0.85% | 27.5% | -2.37% | -2.3% | -1.87% | 2.63% | -0.99% | 1.35% | -3.09% | 1.43% | -0.95%
N#Cc1ccc(Oc2nccc(-c3c(-c4ccc(F)cc4)ncn3C3CCNCC3)n2)cc1 | 5.17% | 2.11% | 5.93% | 3.72% | 5.42% | 3.58% | 5.33% | 1.9% | 6.94% | -5.46% | -3.22% | 2.21% | 3.73% | 3.25% | 4.26% | 4.1% | 4.81% | -1.09% | 0.54% | 0.79%
CNC(=O)c1cncc(/C=C/c2c(C)cccc2C)c1 | 2.52% | 21.9% | 70.3% | 6.54% | 57.3% | -3.56% | -1.77% | 7.09% | 51.3% | -0.01% | 3.27% | -1.68% | 16.2% | 6.81% | 42.4% | 13.4% | 61.9% | -1.07% | 7.27% | 5.83%
Cc1ccc(C(=O)NC(C)C)cc1-c1ccc(C(=O)NCC2CC2)cc1 | 0.58% | -2.81% | -0.96% | 0.14% | 1.26% | -4.4% | -3.45% | -2.09% | -0.41% | 2.35% | 4.77% | -1.25% | -1.6% | -4.33% | -4.09% | -3.3% | -4.09% | -0.46% | -1.32% | -7.18%
O=C1Nc2ccccc2/C1=C/Nc1ccc(-n2cncn2)cc1 | 17.2% | 3.13% | 13.1% | 1.87% | 13.5% | 1.97% | 11.8% | 3.58% | 7.69% | -6.88% | -3.55% | 3.13% | 19.7% | 6.8% | 4.54% | 3.56% | 6% | 0.25% | -0.4% | 3.03%
C#Cc1cccc(Nc2ncnc3ccc(OCCCCNCCS(C)(=O)=O)cc23)c1 | 19.4% | 8.28% | 24.9% | 8.05% | 26.8% | 3.38% | 31.9% | 5.87% | 14.8% | -8.14% | -7.98% | 2.28% | 3.96% | 3.24% | 5.57% | 6.2% | 10.2% | -3.76% | 1.2% | 3.24%
C/C(Nc1ccc(S(N)(=O)=O)cc1)=C1/C(=O)Nc2ccccc21 | 12.2% | -0.47% | 12.8% | 1.79% | 11.7% | -1.33% | 14.2% | -0.23% | 10.1% | 0.11% | 10.5% | -0.72% | 12% | -4.07% | -0.17% | -2.78% | -1.43% | -2.32% | -1.09% | -5.47%
O=C1NC(=O)C(c2cccc(Cl)c2)=C1Nc1ccc(Cl)c(C(=O)O)c1 | 4.06% | 1.35% | 3.2% | 3.49% | 5.5% | 1.24% | 3.05% | 3.74% | -0.4% | -4.48% | -3.02% | 2.33% | 0.47% | 8.42% | 2.62% | 3.64% | 5.12% | -0.87% | 0.33% | 1.29%
COC(=O)Nc1nc2ccc(Sc3ccc(NC(=O)Nc4cc(C(F)(F)F)ccc4F)cc3)cc2[nH]1 | 72.3% | 3.61% | 31.3% | 3.45% | 33% | 1.12% | 2.57% | 11.8% | 58.9% | 1.61% | 10.9% | 0.49% | 2.36% | 3.33% | -0.17% | 1.16% | 1.4% | 2.12% | 2.1% | 1.7%
CN(C)CCCNc1nccc(-c2c(-c3ccc(F)cc3)nn3cc(C(F)(F)F)ccc23)n1 | 2.66% | 3.93% | 6.04% | 2.04% | 11.2% | -2.64% | -0.07% | 2.2% | 6.34% | -2.11% | 3.68% | -1.5% | -0.77% | -2.3% | 3.77% | 2.2% | 4.39% | -3.09% | -2.3% | 2.44%
COc1cccc(/C=N/Nc2ncnc3c2cnn3-c2cccc(OC)c2)c1 | 10.4% | 11.1% | 49.7% | 6.38% | 27.4% | 1.22% | 2.63% | 2.78% | 15.2% | -6.24% | -4.88% | 1.56% | 4.98% | 2.16% | 5.64% | 2.5% | 5.61% | -0.27% | -1.35% | 2.79%
Cc1ccc(C(=O)NC2CCC2)cc1-c1ccc(C(=O)NCC2CC2)cc1 | -1.77% | 2.23% | 0.38% | 3.73% | 5.96% | 2.79% | 3.48% | 3.15% | 0.48% | -4.44% | -1.14% | 2.1% | 1.49% | 8.25% | 2.61% | 1.28% | 1.95% | 0.87% | 0.88% | -0.66%

From ChEMBL document CHEMBL1961873, “Compounds: GSK PKIS; Assays: Nanosyn kinase panel” (2012)
